# TDP1 cell noCPT – qHTS for Inhibitors of human tyrosyl-DNA phosphodiesterase 1 (TDP1): qHTS in cells in absence of CPT | DT40 Tdp1-/- hTDP1 cells, no CPT, ATP luminescence, 48 h | Potency, µM (titrated, usually from 46.2 µM), without a hit: top-dose activity change, negative = growth inhibition, most hits filed as inhibitors | 15% of 420,000 active | AID 686978, 2013; further: potency means the concentration at half of the fitted maximal effect; nearly all actives have a fitted effect of over 55% in size
#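 Growth kinetics read by CellTiter-Glo luminescence after ≥48 hr at 37 °C. Cells: DT40 Tdp1-/- stably carrying human TDP1, 400 per well, compound exposure in the absence of CPT (DMSO vehicle).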
# 12-LOX inh – ALOX12 (human) lipoxygenase inhibition | P18054 | purified 12hLO, xylenol orange hydroperoxide absorbance | Potency, µM (highest dose often 108 µM), inactives show top-dose activity change, negative = inhibition, usual class: inhibitors | 1.1% of 580,000 active; further: potency means the concentration at half of the fitted maximal effect
# Target sequence (P18054 whole entry, looked up): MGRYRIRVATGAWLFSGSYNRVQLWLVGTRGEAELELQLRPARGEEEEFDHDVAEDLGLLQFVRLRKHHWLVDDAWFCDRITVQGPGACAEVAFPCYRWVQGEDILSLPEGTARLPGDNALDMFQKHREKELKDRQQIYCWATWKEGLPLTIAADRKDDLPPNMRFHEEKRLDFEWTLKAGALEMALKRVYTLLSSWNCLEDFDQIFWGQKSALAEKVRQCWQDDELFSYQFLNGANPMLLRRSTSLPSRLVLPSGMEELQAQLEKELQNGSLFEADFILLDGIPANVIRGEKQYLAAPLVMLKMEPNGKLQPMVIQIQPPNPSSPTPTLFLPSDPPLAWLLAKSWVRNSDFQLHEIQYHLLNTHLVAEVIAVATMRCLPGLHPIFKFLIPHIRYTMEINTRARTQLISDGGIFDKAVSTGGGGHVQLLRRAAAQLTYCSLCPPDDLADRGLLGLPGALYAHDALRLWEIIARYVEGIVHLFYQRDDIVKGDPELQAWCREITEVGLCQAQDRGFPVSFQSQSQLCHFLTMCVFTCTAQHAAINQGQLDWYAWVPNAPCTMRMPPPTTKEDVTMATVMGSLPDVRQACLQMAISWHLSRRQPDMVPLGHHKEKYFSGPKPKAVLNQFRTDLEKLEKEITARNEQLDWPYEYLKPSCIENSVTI
#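 Purified human 12hLO at 150 nM in 25 mM Hepes, 0.01% Triton X-100, pH 7.0, preincubated 15 min at room temperature with compound. Reaction started with 40 uM arachidonic acid, 30 min at room temperature. Hydroperoxide measured by Fe-xylenol orange, 573/405 nm absorbance ratio.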
# HT1080-NT tox – kills 2HG-producing HT-1080-NT fibrosarcoma cells. AID 686970. Potency, µM (doses to about 46.1 µM), for inactives: at the top dose activity, negative = less viability, usual class: cytotoxic. HT-1080-NT fibrosarcoma viability, CellTiter-Glo ATP luminescence, 48 h. 1.6% of 360,000 active;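 further: NT is the 2HG producing partner of a matched IDH1 knockdown line; potency means the concentration at half of the fitted maximal effect; 0% = DMSO-treated cells and -100% = media-only wells without cells; nearly all actives have a fitted effect of over 55% in size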
#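 Toxicity toward the 2HG-producing NT line was scored as %Activity, normalised to DMSO and no-cell wells, from CellTiter-Glo luminescence after 48 hours' treatment.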
# DT40 TDP1 CPT – DT40-hTDP1 cell growth loss with CPT. 12% of 420,000 active. chicken DT40 Tdp1-/-;hTDP1 cells + 20 nM CPT, ATP luminescence, 48 h. Potency, µM (series often up to 46.2 µM), inactives show at the top dose activity change, negative = growth inhibition, usual class: inhibitors; further: potency means the concentration at half of the fitted maximal effect; nearly all actives have a fitted effect of over 55% in size
#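 Chicken DT40 Tdp1-/- cells complemented with human TDP1, 400 cells/well, exposed to compounds plus 20 nM camptothecin for at least 48 h at 37 C; viability read as ATP content by CellTiter-Glo luminescence.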
# IL1B secr inh – inflammasome signaling inhibition, IL-1 beta readout; activity change, % at 57.5 µM; AID 743279; 4.7% of 360,000 active; THP-1 LPS/ATP IL-1B secretion, AlphaLISA, 16 h; active compounds read low; in the data active means activity change below about -50%; inconclusive means mostly about -30% to -49%
#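 Secreted IL-1B measured by AlphaLISA bead assay after 16 h compound exposure of THP-1 cells; compounds (final up to 57.5 uM) added 1 h before LPS (250 ng/mL) and ATP (1.25 mM) stimulation; lower signal means less secretion.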
# HT1080 IDH1KD tx – toxicity to HT-1080 IDH1 knockdown cells (counter line). HT-1080 IDH1 knockdown viability, ATP luminescence, 48 h. 2% of 360,000 active. Potency, µM (series often up to 46.1 µM), inactives show at the highest dose activity, negative = toxicity, most hits filed as cytotoxic;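 further: potency means the concentration at half of the fitted maximal effect; 0% = DMSO wells and -100% = cell-free medium wells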
#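 IDH1KD HT-1080 cells, 750/well, RPMI + 5% FBS; compound pinned after 2 h settling; 48 h, 37 °C; CellTiter-Glo luminescence; % activity normalised to DMSO and no-cell wells; curves fitted, classed by r2 and efficacy.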
# Numbers without * were called inactive; ? = inconclusive; · = not tested or not shown; [ ] = remark or other dose. Only a selection was taken, and hits are over-represented in it overall. Unless noted, the call rests on the fitted dose curve; in most records, active means well fitted curve in the direction sought with a large enough effect; inconclusive means small, poorly fitted or top-dose-only effect, or another doubt; inactive means no such curve, though single readings can be large; an effect the other way counts as inactive or inconclusive. Unless noted, on the % scale 0 is the no-effect control and ±100 the full control effect.
SMILES,TDP1 cell noCPT,12-LOX inh,HT1080-NT tox,DT40 TDP1 CPT,IL1B secr inh,HT1080 IDH1KD tx
COc1cccc(-c2cn3nc4c(nc3n2)CCCC4)c1,16.4µM*,·,?,-35.3%,-12.7,16.4µM*
C=CCOc1nc2c(c(=O)n(Cc3ccc(F)cc3)c(=O)n2C)n1C,·,-27.0%,·,·,·,·
CC(C)CCN(C(=O)Nc1ccc(Cl)c(Cl)c1)C1CCN(C(C)C)CC1,14.6µM*,?,·,14.6µM*,·,·
Clc1cccc(N2CCN(c3ncnc4c3nc3n4CCCC3)CC2)c1,20.6µM*,-20.5%,·,16.4µM*,·,·
O=C(O)c1ccc(-c2nnc(-c3ccccc3)o2)cc1,-18.9%,?,-12.7%,?,-3.8,-5.2%
Cc1ccccc1-c1nn(-c2ccc(F)cc2F)cc1CNCCCN(C)C,7.31µM*,-6.0%,?,?,-61.6*,?
COc1ccc(C2=CC(c3c(F)cccc3Cl)n3nnnc3N2)cc1 (stereo unspecified),·,39.8µM*,·,·,·,·
CCN1CCN(c2nc(N)c([N+](=O)[O-])c(Nc3ccc(C)c(C)c3)n2)CC1,16.4µM*,1.3%,11.7%,?,11.2,10.5%
Cc1ccc(Cl)cc1N1CCN(C(=O)COc2ccc3c(c2)CCC3)CC1,20.6µM*,-27.0%,?,-3.9%,-72.3*,?
COc1ccc(N2C(=O)/C(=C/c3ccc([N+](=O)[O-])cc3)N=C2C)cc1,?,-3.8%,1.6%,-16.0%,14.5,-4.6%
COC(=O)[C@]12C[C@H](CC(=O)NCCC(C)C)C(=O)N(CCC3=CCCCC3)C1=C[C@H](COCc1ccccc1)O[C@@H]2C,·,-23.4%,·,·,·,·
O=C(N/N=C/c1cc([N+](=O)[O-])ccc1O)C1CCCCC1,4.61µM*,-3.1%,?,5.17µM*,52.5,?
COc1ccc(NC(=O)Cn2c(C)cc3nc4n(c(=O)c32)CCC4)cc1Cl,·,-11.2%,·,·,·,·
O=C(OCCOC(=O)c1cccs1)c1cccs1,·,2.7%,·,·,·,·
COc1ccc(Nc2nnc(-c3ccc(N4CCOCC4)c([N+](=O)[O-])c3)c3ccccc23)cc1,23.1µM*,20.4%,6.6%,23.1µM*,18.8,12.6%
CCCC(=O)N(CCN1CCOCC1)c1nc2cc(C)c(C)cc2s1,0.8%,-3.5%,2.1%,-13.3%,-10.9,-2.1%
COc1ccc(-c2coc3c(C(=O)Nc4cccc(NS(C)(=O)=O)c4)cccc23)c(C)c1,20.6µM*,-1.8%,?,?,-14.9,?
Cc1ccc(S(=O)(=O)N2CCCCC2)cc1NC(=O)CN1CCCC1c1cccs1 (stereo unspecified),-23.7%,8.1%,0.2%,-25.0%,24.3,-0.7%
Clc1ccccc1/C=C/C=N/Nc1nc(N2CCOCC2)nc(N2CCOCC2)n1,23.1µM*,0.7%,-1.2%,23.1µM*,-15.9,-17.5%
C/C(=N\NC(=S)NC1CCCCC1)c1cccs1,10.3µM*,?,-14.2%,13µM*,19.3,-13.9%
CC(NC(=S)NC(=O)c1cccs1)c1ccccc1 (stereo unspecified),18.4µM*,25.1µM*,-3.3%,-6.1%,?,-20.5%
CC1CCN(CCCCOc2ccccc2Br)CC1,?,-13.8%,-8.1%,?,-23.4,-6.0%
Cn1c(CCNC(=O)C23CCCC=C2N(Cc2ccccc2)C(=O)CC3)nc2ccccc21 (stereo unspecified),·,67.0%,·,·,·,·
O=C(NNc1ccccc1)C(=O)NNS(=O)(=O)c1ccc([N+](=O)[O-])cc1,4.9%,?,2.06µM*,2.2%,10.9,5.8µM*
Cc1ccnc(Nc2nc(C)c3cccc(C)c3n2)n1,·,0.1%,·,·,·,·
SMILES,TDP1 cell noCPT,12-LOX inh,HT1080-NT tox,DT40 TDP1 CPT,IL1B secr inh,HT1080 IDH1KD tx
CC1(C)Cc2ccccc2C(NNC(=O)c2ccccn2)=N1,20.6µM*,0.0%,-28.2%,18.4µM*,75.4,?
CC1CCN(C(C(=O)NC2CCCCC2)c2cc3c(cc2[N+](=O)[O-])OCO3)CC1 (stereo unspecified),1.1%,10.0%,4.5%,3.7%,-4.4,6.0%
CC(=O)c1cc(C)cc(C)c1O,·,12.8%,·,·,·,·
CCc1nnc(NS(=O)(=O)c2ccc(NC(=S)NC(=O)c3cccnc3)cc2)s1,-9.4%,?,7.3%,1.1%,56.2,-4.8%
COc1ccc2c(c1)-c1nc(NC(=O)c3ccco3)sc1CC2,14.6µM*,?,9.7%,?,-5.7,8.9%
COc1ccccc1C(=O)NC(CCSC)C(=O)NNC(=O)c1ccc(F)cc1 (stereo unspecified),-23.1%,-4.7%,-8.5%,-28.0%,-8.0,-0.6%
C=CCNc1ncnc2c1ncn2C1OC(CO)C(O)C1O (stereo unspecified),20.6µM*,43.8%,9.2µM*,18.4µM*,65.9,18.4µM*
O=C(CCN1C(=O)C2CC=CCC2C1=O)Nc1nc(-c2ccc(F)c(F)c2)cs1 (stereo unspecified),-19.0%,4.6%,-8.9%,13µM*,-0.6,-8.2%
C=CCC[C@@H](Cc1ccc(F)cc1)C(=O)OC[C@@H](NC(=O)[C@@H](CC=C)CC(=O)N(CCO)Cc1ccccc1)c1ccccc1,25.9µM*,-15.9%,20.6µM*,14.6µM*,-67.2*,?
O=[N+]([O-])c1ccc2nc(C3CCCCC3)[nH]c2c1,?,-19.3%,-1.8%,?,-2.5,-12.7%
Cc1ccnc(NC(=O)C2CCCN(S(=O)(=O)c3ccc4[nH]c(=O)ccc4c3)C2)c1 (stereo unspecified),24.3%,34.3%,-3.0%,-2.7%,-2.8,5.5%
CCc1ccc(OCCNC(=O)c2ccccc2SCc2ccccc2)cc1,20.6µM*,23.6%,-23.6%,?,-9.8,?
O=C(O)Cn1cc(C(C(=O)O)N2CCN(Cc3ccncc3)CC2)c2cc(Br)ccc21 (stereo unspecified),·,10.2%,·,·,·,·
COc1ccccc1C(NC(=O)c1cc(C(C)=O)c[nH]1)c1nccn1C (stereo unspecified),·,-0.2%,·,·,·,·
O=C(NNc1cccc(Cl)c1)c1cccnc1Oc1ccccc1,-10.9%,?,?,1.2%,·,6.51µM*
O=C(NNC(=O)c1ccccc1Cl)c1cccs1,-8.2%,-23.7%,20.3%,-4.6%,-8.3,21.1%
Cc1ccc(-n2ncc(C(=O)N3CCc4ccccc4C3)c2C2CCN(C(=O)OC(C)(C)C)CC2)cc1C,?,-21.7%,·,10.3µM*,·,·
CCN1C(=O)C2(CCN(S(=O)(=O)c3ccc4c(c3)OCCO4)CC2)c2ccccc21,·,6.2%,·,·,·,·
Oc1c(C(Nc2cccc(C(F)(F)F)c2)c2cccnc2)ccc2cccnc12 (stereo unspecified),?,?,-14.8%,?,37.8,?
Cc1ccc2[nH]c(=O)c3cc(C(=O)N(C)Cc4ccco4)sc3c2c1,?,?,-24.9%,?,-6.9,-20.8%

# Source: PubChem
